The experiment can be described thus: anti-His antibody binders, primary screen, artefact control for SMM control protein annotation, biochemical, small-molecule microarray, 635 nm fluorescence (AID 1128).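 Further: score merges feature fluorescence with signal-to-noise for each printed compound spot.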 Conditions: anti-His Alexa647 antibody binding, higher = more signal.
`Cc1ccc(S[C@]2(C(=O)NCC(F)(F)F)CC(=O)N(Cc3ccccc3)[C@@H]2c2ccc(CO)cc2)cc1` showed a composite z-score of -0.951. Next, `O=C1O[C@@H](c2ccccc2)[C@@H](c2ccccc2)N2[C@@H](c3ccccc3OCCO)[C@]3(C(=O)Nc4ccccc43)[C@@H](C(=O)NC[C@H](O)c3ccccc3)[C@H]12`: -0.27; `COc1ccc([Si](C)(C)[C@@H]2[C@@H](CC(=O)N3CCC[C@H]3CO)O[C@]3(C(=O)N(Cc4ccc(N5C(=O)c6cccc7cccc5c67)cc4)c4ccccc43)[C@H]2C)cc1`: 1.96; `O=C1NC(=O)C2C1C=CC(C(O)c1ccc(Br)cc1)N2Nc1ccccn1` (stereo not given): 1.32. Regarding `O=C1C2C=CC(C(O)c3cc(C(F)(F)F)cc(C(F)(F)F)c3)N(Nc3ccc([N+](=O)[O-])cc3)C2C(=O)N1c1ccccc1` (stereo not given), the composite z-score amounted to 0.338. Next, `O=C1O[C@@H](c2ccccc2)[C@@H](c2ccccc2)N2[C@@H](c3ccccc3OCCO)[C@]3(C(=O)Nc4ccc(C#CCCO)cc43)[C@@H](C(=O)Nc3nc4ccccc4s3)[C@H]12`: 2.3.

Consider `COc1ccccc1CN1C(=O)c2ccccc2[C@](Cc2ccccc2I)(C(=O)NC(C)C)[C@@H]1c1ccc(CO)cc1`, for which the composite z-score came to 1.94.

As for `COC(=O)C(CC#Cc1ccc2c(c1)[C@]1(C(=O)N2)[C@H](C(=O)O)[C@H]2C(=O)O[C@H](c3ccccc3)[C@H](c3ccccc3)N2[C@@H]1c1ccccc1OCCO)C(=O)OC`, the composite z-score was 2.8. Next, `CC(C)NC(=O)[C@@]1(C)c2ccccc2C(=O)N(C(C)C)[C@H]1c1ccc(CO)cc1`: -0.398; `NCCCCCCNC(=O)[C@@H]1C[C@@H]2C(=O)N3CCC[C@H]3C(=O)N2[C@@H]1c1ccc(O)cc1`: 0.508; `CC(C)C(O)C1C=CC2C(=O)N(C)C(=O)C2N1Nc1ccccc1` (stereo not given): 0.932. Next, `C=CC[C@]12N=C(c3ccc(OCCCO)cc3)O[C@H]1c1ccccc1N(C)C2=O`: 2.7. Next, `CC(C)(C)OC(=O)CC[C@]1(C(=O)O)N=C(c2ccc(OCCCO)cc2)O[C@H]1c1ccccc1CN=[N+]=[N-]`: 0.401; `COc1ccc(NN2C(C(O)c3ccco3)C=CC3C(=O)N(C4CCCCC4)C(=O)C32)cc1` (stereo not given): 1.04. The compound `CCOC(=O)[C@H]1C/C=C/C[C@H](C(=O)OCC)C(=O)O[C@H]2[C@@H](OC)O[C@H](CO)[C@@H](OC(=O)CCc3ccccc3)[C@@H]2OC1=O` yielded a composite z-score of 0.522.

In turn, `COCCOC(=O)N1C(=O)[C@@]2(c3cc(C#CCNC(N)=O)ccc31)[C@H](C(=O)N1CCCCCCC1)[C@H]1C(=O)O[C@H](c3ccccc3)[C@H](c3ccccc3)N1[C@@H]2c1ccc(O)cc1` registered a composite z-score of -0.269. Next, `O=C1c2ccccc2[C@](Cc2ccccc2I)(C(=O)NCc2ccccc2)[C@H](c2ccc(CO)cc2)N1C1CCCCC1`: 2.68; `C=CCOC(=O)[C@H]1[C@@H]2C(=O)O[C@@H](c3ccccc3)[C@@H](c3ccccc3)N2[C@@H](c2ccc(OCCOC(=O)[C@H]3C[C@H]4C(=O)N[C@@H](Cc5ccccc5)C(=O)N4[C@H]3c3ccc(O)cc3)cc2)[C@]12C(=O)Nc1ccc(I)cc12`: 0.951. Next, `COCCCNC(=O)[C@@]1(Sc2ccc(C)cc2)CC(=O)N(Cc2cc(C(F)(F)F)cc(C(F)(F)F)c2)[C@@H]1c1ccc(CO)cc1`: 1.79. Next, `C=CCN1C(=O)[C@@]2(CCC(=O)OC(C)(C)C)N=C(c3ccc(OCCCO)cc3)O[C@H]2c2ccccc21`: 2.33; `C=CCNC(=O)[C@@H]1[C@H]2C(=O)O[C@H](c3ccccc3)[C@H](c3ccccc3)N2[C@H](c2ccccc2OCCO)[C@@]12C(=O)N(C(=O)OCCOC)c1ccc(C#CC3=CCCCC3)cc12`: 1.66. The compound `COc1ccc(C(O)C2C=CC3C(=O)N(c4ccccc4)C(=O)C3N2Nc2ccc(C#N)cc2)c2ccccc12` (stereo not given) had a composite z-score of 1.67. Next, `COCCOC(=O)N1C(=O)[C@@]2(c3cc(C#CC4(O)CCCCCC4)ccc31)[C@H](c1ccccc1OCCO)N1[C@H](c3ccccc3)[C@H](c3ccccc3)OC(=O)[C@H]1[C@@H]2C(N)=O`: 1.47; `C[C@]1(C(=O)NC2CC2)c2ccccc2C(=O)N(Cc2ccc(OC(F)(F)F)cc2)[C@H]1c1ccc(CO)cc1`: -0.725.

`C#CCNC(=O)[C@H](Cc1ccccc1)NC(=O)[C@@H](N=[N+]=[N-])C(C)C` had a composite z-score of 0.141. Next, `CC(C)(C)OC(=O)CC[C@]1(C(=O)NCCN2CCOCC2)N=C(c2ccc(OCCCO)cc2)O[C@H]1c1ccccc1`: 2.21; `[N-]=[N+]=NCc1ccccc1C[C@]1(C(=O)NCC(O)CO)N=C(c2ccc(OCCCO)cc2)O[C@H]1c1ccccc1CN=[N+]=[N-]` (stereo not given in full): 2.73; `COc1cc2c(cc1OC)CN(C(=O)[C@@H]1[C@H]3C(=O)O[C@H](c4ccccc4)[C@H](c4ccccc4)N3[C@H](c3ccccc3OCCO)[C@@]13C(=O)Nc1ccc(C#CC4(O)CCCCCC4)cc13)CC2`: 1.57.

Turning to `C[C@@H](OCc1ccccc1)C1NC(=O)[C@@]23C(=O)N[C@@H](Cc4ccccc4)C2[C@H](C)[C@@]2(C)O[C@H]2C3/C=C/C/C=C\CNC(=O)CNC1=O` (stereo not given in full), the composite z-score was determined as 0.413. Next, `COCCCNC(=O)[C@]1(CCC(=O)OC(C)(C)C)N=C(c2ccc(OCCCO)cc2)O[C@@H]1c1ccccc1`: 3.52. Compound `CN(C)C(=O)[C@@]1(Cc2ccccc2N=[N+]=[N-])COC(c2ccc(OCCCO)cc2)=N1` displayed a composite z-score of 0.869.

For `CCCc1cccc(=O)o1`, the composite z-score came out at 0.439. Next, `CC(C)C[C@@H]1NC(=O)[C@H]2C[C@@H](C(=O)NCCCCCC[N+](C)(C)C)[C@@H](c3cccc(OCCO)c3)N2C1=O`: 2.76.

The compound `[N-]=[N+]=Nc1ccccc1C[C@]1(C(=O)NCc2ccccc2)N=C(c2ccc(OCCCO)cc2)O[C@H]1c1ccccc1` had a composite z-score of 1.93. Consider `C[C@@H]1ON(c2ccc(C(=O)OC(C)(C)C)cc2)[C@H](c2ccc(Br)cc2)[C@H]1C(=O)N1C(=O)OC[C@H]1Cc1ccccc1`, for which the composite z-score is 0.405.

The record behind these values is PubChem BioAssay.
